Test [1] concerns the target Gonadotropin-releasing hormone receptor (Homo sapiens) (UniProt P30968). In words: Human gonadotropin-releasing hormone receptor (GnRHR) small molecule agonists, calcium flux assay in GnRHR-HEK293 cells (AID 1920063). Note: nearly all actives have a fitted effect of over 35% in size. Particulars: calcium flux fluorescence, agonist mode; series mostly up to 57.6 µM. The essentials:
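We seeded human GnRHR-expressing HEK293 cells for 18 hours, loaded them with calcium dye for an hour at 37 C, added test compounds, and recorded fluorescence intensity kinetically for three minutes.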

Test [2] concerns the target KiSS-1 receptor (Homo sapiens) (UniProt Q969F8). In words: Human kisspeptin (KISS1R) small molecule agonists, calcium flux assay in KISS1R-HEK293 cells (AID 1920064; active = well fitted activation curve with a large enough effect in the repeat runs). Particulars: KISS1R-HEK293, calcium flux fluorescence, agonist; series mostly up to 76.8 µM. In outline: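 Kinetic calcium assay, 1 s sampling over 3 min at Ex/Em 480/540, in HEK293 cells engineered with human KISS1R; compounds delivered in DMSO after 1 h dye loading.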
In general terms: Calcium flux is commonly read through the fluorescence of an indicator in the cells.

Test [3] can be described thus: G protein-coupled receptor (GPCR) small molecule agonists, calcium flux assay: HEK293 wild type cell line counter screen (AID 1920065). Conditions: HEK293 WT calcium flux, fluorescence, agonist mode; series mostly up to 57.6 µM. The essentials:
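Calcium-sensitive dye, loaded 1 h at 37 C into cells cultured 18 h, reports compound-evoked calcium release as fluorescence (Ex/Em 480/540), measured over 3 min. Agonist mode; 15-point titrations, triplicate.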

Test [4] in a line: p53 small molecule agonists, cell-based qHTS assay with human liver microsomes (AID 1963577). Particulars: HCT-116 p53RE-bla with human liver microsomes, ratio, 16 h; series mostly up to 66 µM. The essentials:
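Compounds act here after metabolic activation: human liver microsomes and NADPH, both at 0.5 mg/mL final, were co-added to p53RE-bla cells. Incubation ran 16 h at 37 C, followed by LiveBLAzer detection.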

The nature of test [5]: p53 small molecule agonists, cell-based qHTS assay with rat liver microsomes (AID 1963578). Particulars: HCT-116 p53RE-bla, beta-lactamase ratio, 16 h; series mostly up to 66 µM. The essentials:
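Read-out is beta-lactamase reporter fluorescence (LiveBLAzer, 2 h, room temperature, dark) in p53RE-bla cells treated 16 h at 37 C with compound, rat liver microsomes and NADPH, both 0.5 mg/mL final.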

A short description of test [6]: p53 small molecule agonists, cell-based qHTS assay with human liver microsomes: qHTS cell viability counter screen (AID 1963579). Note: nearly all actives have a fitted effect of over 45% in size. Particulars: p53RE-bla HCT-116 viability, ATP luminescence, 16 h, HLM; series mostly up to 66 µM. The essentials:
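Cells carrying the p53 response-element beta-lactamase reporter are treated for 16 h at 37 C with test compounds in the presence of human liver microsomes and NADPH (both 0.5 mg/mL final); ATP-based CellTiter-Glo luminescence then reports viability.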

The nature of test [7]: p53 small molecule agonists, cell-based qHTS assay with rat liver microsomes: qHTS cell viability counter screen (AID 1963580). Note: nearly all actives have a fitted effect of over 45% in size. Conditions: p53RE-bla HCT-116 + rat microsomes, ATP viability, 16 h; series mostly up to 66 µM. In outline:
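p53RE-bla HCT-116 cells (4,000/well) rested 5 h at 37 C, then given Tox21 compounds in DMSO with rat liver microsomes (0.5 mg/mL final) plus NADPH (0.5 mg/mL final) for 16 h at 37 C. Viability read by CellTiter-Glo luminescence after 30 min at room temperature.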

Test [8] is described as follows: p53 small molecule agonists, cell-based qHTS assay (AID 1963582; active = well fitted activation curve with a large enough effect in the signal ratio in the repeat runs, not every such curve was filed as active; the % refers to the signal ratio). Particulars: HCT-116 p53RE-bla reporter, beta-lactamase FRET ratio, 16 h; series mostly up to 66 µM. The essentials: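 In this cell-based concentration-response screen, a p53 response element drives beta-lactamase; cells received DMSO-borne compounds after 5 h culture and were incubated a further 16 h before FRET substrate development.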
(In qHTS, concentration-response curves come from the screen itself.)

Test [9] deals with 5-hydroxytryptamine receptor 2A (Homo sapiens) (UniProt P28223). Kind of test: 5-hydroxytryptamine receptor 2A (HTR2A) small molecule antagonists, cell-based qHTS assay (AID 1963586). Note: nearly all actives have a fitted effect of over 45% in size. Note: potency is the fitted concentration of half-maximal effect. Particulars: HTR2A-CHO cells, DOI-induced calcium flux, fluorescence; series mostly up to 61.5 µM. The essentials:
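Antagonist-mode intracellular calcium assay: DOI (4 nM) added after 5 min compound pre-incubation at room temperature to dye-loaded HTR2A-CHO cells. Fluorescence followed for 3 min, sampled every second.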

Test [10] shares this target. Kind of test: 5-hydroxytryptamine receptor 2A (HTR2A) small molecule agonists, cell-based qHTS assay (AID 1963587). Note: nearly all actives have a fitted effect of over 30% in size. Conditions: HTR2A-CHO cells, calcium flux fluorescence, agonist mode; series mostly up to 76.8 µM. In outline: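 HTR2A-CHO cells, plated 18 h at 37 C/5% CO2, dye-loaded 1 h at 37 C; compounds in DMSO added by pin tool (agonist mode). Intracellular calcium flux read as kinetic fluorescence on FDSS over 2 min at 1 s intervals.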

Test [11] concerns the target Muscarinic acetylcholine receptor M1 (Homo sapiens) (UniProt P11229). Kind of test: Cholinergic receptor muscarinic 1 (CHRM1) small molecule agonists, cell-based qHTS assay (AID 1963589). Note: nearly all actives have a fitted effect of over 35% in size. Conditions: CHRM1-CHO cells, agonist mode, calcium flux fluorescence; series mostly up to 76.8 µM. In outline: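 Measures agonist-induced intracellular calcium rise. Stable human CHRM1 CHO line, 1 h dye load at 37 C, compounds from DMSO, kinetic fluorescence read.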

Test [12] in a line: cAMP Responsive Elements (CRE) small molecule agonists, cell-based qHTS assay (AID 1963590). Conditions: CRE-bla HEK293T, beta-lactamase FRET ratio, 3 h; series mostly up to 92.4 µM. In outline: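 A CRE-responsive beta-lactamase reporter in HEK 293T cells was used. Treatment ran 3 h at 37 C; detection used LiveBLAzer B/G FRET substrate for 2 h at room temperature.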
Test [13] addresses Beta-2 adrenergic receptor (Homo sapiens) (UniProt P07550). Kind of test: Adrenergic beta2 receptor (ADRB2) small molecule antagonists, cell-based qHTS assay (AID 1963592). Note: nearly all actives have a fitted effect of over 50% in size. Particulars: CHO-ADRB2 cells, isoproterenol-stimulated cAMP HTRF ratio, 0.5 h; series mostly up to 92.4 µM. In outline:
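Cells (CHO, stable ADRB2 overexpression) incubated 18-20hr at 37C; compounds added from DMSO; agonist mix (1nM isoproterenol, 100uM IBMX, 25uM Ro-20-1724) added; 0.5hr RT; d2-cAMP and anti-cAMP-cryptate added; 1hr RT; 665/615 nm read.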

The target in test [14] is D(2) dopamine receptor (Homo sapiens) (UniProt P14416). In words: Dopamine D2 receptor (DRD2) small molecule agonists, cell-based qHTS assay (AID 1963594). Note: nearly all actives have a fitted effect of over 35% in size. Particulars: HEK293-DRD2 cAMP HTRF, agonist mode, 30 min; series mostly up to 92.4 µM. In outline:
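HEK293 cells stably expressing DRD2 were cultured 24 h at 37 C, then given Ro20-1724 (0.1 mM final) and compounds for 10 min at room temperature. NKH477 (200nM) was then added for 30 min. cAMP was read by HTRF.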

The target is the same in test [15]. In words: Dopamine D2 receptor (DRD2) small molecule antagonists, cell-based qHTS assay (AID 1963595; active = well fitted inhibition curve with a large enough effect in the signal ratio in the repeat runs, with a control signal flat; the % refers to the signal ratio). Conditions: HEK293-DRD2 cAMP HTRF antagonist mode; series mostly up to 92.4 µM. In outline:
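Readout: HTRF cAMP, cAMP-d2 competing with cellular cAMP for anti-cAMP cryptate, read after 1 h. Cells: DRD2-HEK293. Conditions: 0.1 mM Ro20-1724, 12 nM quinpirole, 200 nM NKH477, 30 min RT.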

Test [16] is described as follows: p53 small molecule agonists, cell-based qHTS assay: qHTS cell viability counter screen (AID 1963581). Note: nearly all actives have a fitted effect of over 45% in size. Conditions: p53RE-bla HCT-116 viability, ATP luminescence, 16 h; series mostly up to 66 µM. In outline: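 Following 5 h attachment, HCT-116 p53RE-bla cells took up compound for 16 h at 37 C; the reporter was read with B/G FRET substrate (2 h RT), and viability then via CellTiter-Glo ATP luminescence.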

In test [17] the target is Muscarinic acetylcholine receptor M1 (Homo sapiens) (UniProt P11229). Kind of test: Cholinergic receptor muscarinic 1 (CHRM1) small molecule antagonists, cell-based qHTS assay (AID 1963588). Note: nearly all actives have a fitted effect of over 40% in size. Conditions: CHRM1-CHO antagonist mode, calcium flux fluorescence; series mostly up to 61.5 µM. In outline:
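CHRM1-CHO calcium-flux assay, antagonist mode. Cells were seeded 18 h, dye-loaded 1 h at 37 C and given compound for 5 min at RT, then acetylcholine was added at 50nM. FDSS fluorescence was read 3 min; 15 concentrations, three runs.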

A short description of test [18]: cAMP Responsive Elements (CRE) small molecule antagonists, cell-based qHTS assay (AID 1963591; active = well fitted inhibition curve with a large enough effect in the signal ratio in the repeat runs, not every such curve was filed as active; the % refers to the signal ratio). Particulars: CRE-bla HEK293T, beta-lactamase FRET ratio; series mostly up to 92.4 µM. The essentials: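 HEK293T cells carrying a CRE-driven beta-lactamase reporter receive compound and NKH477 (0.25 uM final) for 3 h. Fluorescence from LiveBLAzer B/G FRET substrate is read after 2 h at room temperature.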

A short description of test [19]: Nuclear factor erythroid 2-related factor 2/antioxidant responsive element (Nrf2/ARE) small molecule agonists: luciferase reporter gene qHTS assay in human keratinocytes (AID 1919969). Note: nearly all actives have a fitted effect of over 35% in size. Conditions: KeratinoSens HaCaT ARE-luciferase, luminescence, 24 h; series mostly up to 92.4 µM.

Values without a mark were called inactive. Records with an inconclusive call do not appear. Calls of active or inactive are those of the source. Unless noted, calls come from the whole dose curve.

Chain of 5-hydroxytryptamine receptor 2A (Homo sapiens) (P28223 whole entry, looked up): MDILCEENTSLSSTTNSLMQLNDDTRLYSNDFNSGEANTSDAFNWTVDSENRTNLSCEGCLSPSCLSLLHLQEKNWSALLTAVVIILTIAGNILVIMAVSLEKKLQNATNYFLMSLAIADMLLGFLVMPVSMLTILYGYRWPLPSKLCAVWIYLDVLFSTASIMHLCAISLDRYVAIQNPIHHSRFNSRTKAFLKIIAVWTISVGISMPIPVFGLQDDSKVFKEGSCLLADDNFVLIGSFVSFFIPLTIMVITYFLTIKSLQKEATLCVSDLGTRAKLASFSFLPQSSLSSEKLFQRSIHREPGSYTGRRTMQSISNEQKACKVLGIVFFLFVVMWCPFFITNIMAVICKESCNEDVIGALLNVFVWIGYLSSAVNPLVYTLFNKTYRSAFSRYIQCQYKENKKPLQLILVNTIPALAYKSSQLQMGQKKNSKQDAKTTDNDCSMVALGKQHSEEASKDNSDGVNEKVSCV
Chain of Gonadotropin-releasing hormone receptor (Homo sapiens) (P30968 whole entry, looked up): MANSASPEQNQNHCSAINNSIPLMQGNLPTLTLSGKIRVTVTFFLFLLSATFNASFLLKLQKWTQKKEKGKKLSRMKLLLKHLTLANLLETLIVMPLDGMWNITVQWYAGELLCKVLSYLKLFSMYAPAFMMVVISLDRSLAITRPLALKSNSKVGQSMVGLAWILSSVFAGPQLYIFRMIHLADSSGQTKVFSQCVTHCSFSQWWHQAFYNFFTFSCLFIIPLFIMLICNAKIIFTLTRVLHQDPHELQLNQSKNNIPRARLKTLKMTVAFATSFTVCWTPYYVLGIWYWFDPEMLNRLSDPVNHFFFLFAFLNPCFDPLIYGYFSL
Chain of Muscarinic acetylcholine receptor M1 (Homo sapiens) (P11229 whole entry, looked up): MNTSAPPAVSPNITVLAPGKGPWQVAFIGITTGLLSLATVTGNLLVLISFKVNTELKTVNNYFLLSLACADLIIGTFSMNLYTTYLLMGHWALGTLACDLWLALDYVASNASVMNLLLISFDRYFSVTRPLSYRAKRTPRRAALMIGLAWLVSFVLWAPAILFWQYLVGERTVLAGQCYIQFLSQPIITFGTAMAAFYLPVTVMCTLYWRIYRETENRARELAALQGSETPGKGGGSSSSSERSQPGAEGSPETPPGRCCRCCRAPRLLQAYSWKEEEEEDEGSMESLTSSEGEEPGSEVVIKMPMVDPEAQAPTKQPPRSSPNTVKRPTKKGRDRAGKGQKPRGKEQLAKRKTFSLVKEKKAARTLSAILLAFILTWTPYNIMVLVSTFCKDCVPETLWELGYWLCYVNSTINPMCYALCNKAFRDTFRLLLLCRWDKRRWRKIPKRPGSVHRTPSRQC
Chain of Beta-2 adrenergic receptor (Homo sapiens) (P07550 whole entry, looked up): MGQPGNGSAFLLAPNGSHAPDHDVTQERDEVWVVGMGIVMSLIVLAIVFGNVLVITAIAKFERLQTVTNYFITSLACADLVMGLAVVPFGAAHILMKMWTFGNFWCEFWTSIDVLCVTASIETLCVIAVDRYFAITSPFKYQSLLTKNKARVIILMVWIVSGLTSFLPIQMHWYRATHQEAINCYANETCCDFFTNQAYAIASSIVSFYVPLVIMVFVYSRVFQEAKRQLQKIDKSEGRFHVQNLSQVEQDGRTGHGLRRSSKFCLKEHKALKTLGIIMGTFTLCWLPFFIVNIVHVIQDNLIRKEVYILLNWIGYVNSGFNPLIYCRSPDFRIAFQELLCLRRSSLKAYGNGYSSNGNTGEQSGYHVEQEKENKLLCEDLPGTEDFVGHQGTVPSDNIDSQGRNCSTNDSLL
Chain of KiSS-1 receptor (Homo sapiens) (Q969F8 whole entry, looked up): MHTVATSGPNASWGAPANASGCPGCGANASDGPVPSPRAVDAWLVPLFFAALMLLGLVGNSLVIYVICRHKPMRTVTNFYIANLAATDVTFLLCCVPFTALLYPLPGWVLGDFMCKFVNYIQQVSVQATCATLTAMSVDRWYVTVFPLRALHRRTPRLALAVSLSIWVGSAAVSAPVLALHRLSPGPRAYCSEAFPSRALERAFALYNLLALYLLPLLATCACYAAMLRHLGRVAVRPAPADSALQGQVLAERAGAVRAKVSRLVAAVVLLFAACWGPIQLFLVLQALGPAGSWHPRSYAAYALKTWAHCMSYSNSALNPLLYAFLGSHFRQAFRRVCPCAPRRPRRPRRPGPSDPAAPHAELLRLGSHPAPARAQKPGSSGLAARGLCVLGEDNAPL
Chain of D(2) dopamine receptor (Homo sapiens) (P14416 whole entry, looked up): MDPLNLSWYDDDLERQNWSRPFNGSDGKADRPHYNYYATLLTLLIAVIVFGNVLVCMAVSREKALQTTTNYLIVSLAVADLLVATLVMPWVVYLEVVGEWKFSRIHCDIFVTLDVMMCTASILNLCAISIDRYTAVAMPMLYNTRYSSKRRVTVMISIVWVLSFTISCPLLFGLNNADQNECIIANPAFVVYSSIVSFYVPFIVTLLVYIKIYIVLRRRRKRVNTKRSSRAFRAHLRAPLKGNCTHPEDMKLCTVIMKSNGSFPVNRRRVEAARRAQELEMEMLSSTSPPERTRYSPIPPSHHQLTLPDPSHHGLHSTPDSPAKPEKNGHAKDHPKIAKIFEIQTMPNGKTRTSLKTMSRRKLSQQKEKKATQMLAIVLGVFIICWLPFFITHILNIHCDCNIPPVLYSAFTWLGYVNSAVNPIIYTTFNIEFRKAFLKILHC

On to `CC(=O)Nc1cccc(C)c1`, for which the Potency entry in [1], in test [4], in test [5], in test [6], in test [7] and in test [8] was “inactive” each time. The Potency result in [9], in [10], in [11], in test [12], in test [13] and in test [14] was “inactive” each time. Moreover, the Potency entry in test [15] was “inactive”. Further, the outcome in [2] and in test [3] was inactive.

Regarding `Nc1ccc(Oc2cccc(Oc3ccc(N)cc3)c2)cc1`, the outcome in [2] and in test [3] was inactive. Further, the Potency result in [4], in test [6], in [7], in test [16], in test [17] and in [11] was “inactive” in each case. In addition, the Potency result in test [18], in [13], in test [14] and in [15] was “inactive” each time. In addition, the Potency in test [9] is 840 nM (active).

For `O=C(O)c1ccncc1`, the outcome in [2] and in test [3] was inactive. Also, the Potency entry in [4], in test [5], in test [6], in [16], in test [8] and in test [9] was “inactive” each time. In addition, the Potency entry in test [10], in test [11], in test [12], in test [18], in test [13] and in test [14] was “inactive” in each case. Moreover, in test [15], the Potency entry is “inactive”.

Consider `COC(=O)c1cc(C(=O)OC)cc(S(=O)(=O)O)c1`, for which the Potency result in test [1], in test [4], in test [6], in [7], in test [16] and in test [8] was “inactive” throughout. Besides, the Potency result in test [9], in test [10], in test [17], in [11], in test [12] and in test [18] was “inactive” throughout. In addition, the Potency result in test [13] and in test [15] was “inactive” throughout. The outcome in test [2] and in test [3] was inactive.

Consider `CCCCCCCC1CCCC1=O` (configuration not stated), for which the Potency result in test [1], in [4], in [5], in test [6], in test [7] and in test [16] was “inactive” throughout. For the same compound, the Potency entry in test [8], in test [9], in test [10], in test [17], in test [11] and in test [12] was “inactive” each time. The Potency result in [18], in test [13], in [14] and in test [15] was “inactive” each time. The outcome in [2] and in [3] was inactive.

For the compound `CC12CCC(CC1=O)C2(C)C` (configuration not stated), the Potency result in test [19], in [4], in test [5], in test [6], in test [16] and in test [8] was “inactive” in each case. In addition, the Potency result in test [12], in test [18] and in test [15] was “inactive” in each case. The outcome in test [2] was inactive.
